Experimental findings from PubChem BioAssay (NCATS) are described below.

Experiment [1] is described as follows: Stat Signaling Pathway (AID 446; active = well fitted curve in either direction with a large enough effect, not every such curve was filed as active;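 note: ME-180 cervical cancer cells given 40 pM IL-6 alongside compound; SIE-controlled beta-lactamase reporter measured as 460/530 nm FRET emission ratio; % is set by controls: 0 for no effect and ±100 for the full control effect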). The method, boiled down:
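Normalization used AC90 stimulation (300 pM IL-6) and AC90 inhibition (125 nM pan-JAK inhibitor at 40 pM IL-6). The underlying signal is SIE-driven beta-lactamase in ME-180 cells after 5 h IL-6 exposure with compound.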

For experiment [2], the target named is Dual specificity protein kinase CLK4 (Homo sapiens) (UniProt Q9HAZ1). The experiment can be described thus: qHTS Assay for Inhibitors of CDC-like Kinase 4 (Kinase-Glo Assay) (AID 1770). Note: nearly all actives have a fitted effect of over 65% in size. Note: potency is the fitted concentration of half-maximal effect. The method, boiled down:
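Recombinant human Clk4 (25 nM) phosphorylated RS repeat peptide (100 uM) with 1 uM ATP in Tris pH 7.5/MgCl2/EGTA/DTT/Triton buffer for 4.5 h at room temperature. Residual ATP was quantified by Kinase-Glo luciferase luminescence.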

The target is the same in experiment [3]. The experiment can be described thus: qHTS Assay for Inhibitors of CDC-like Kinase 4 (ADP-Glo Assay) (AID 1771). For activity change, negative = inhibition: % is set by controls: 0 for no effect and ±100 for the full control effect. Note: nearly all actives have a fitted effect of over 70% in size. Note: potency is the fitted concentration of half-maximal effect. The method, boiled down: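 ADP production was read by ADP-Glo luminescence after residual ATP depletion, following 1 h room-temperature reaction of 25 nM Clk4, 1 uM ATP and 100 uM RS peptide with MgCl2, EGTA, DTT and Triton X-100.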
A general note: Quantitative high-throughput screening tests each substance at several concentrations.

Experiment [4] has as its target Lysosomal acid glucosylceramidase (Homo sapiens) (UniProt P04062). Briefly: Glucocerebrosidase-p2 (AID 348; in the data active = potency below about 10 µM; note: potency is the fitted concentration of half-maximal effect). The following applies: purified GBA, blue fluorogenic substrate, 40 min. The method, boiled down:
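Normal human glucocerebrosidase (0.2 nM) with blue fluorogenic substrate (80 uM final) in citrate/phosphate pH 5.9 with 10mM sodium taurocholate, 0.01% tween-20; 40 min RT, NaOH/glycine stop; fluorescence Ex 365/Em 440; AC50 from a titration from 0.6 nM upwards.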

Experiment [5] addresses Cytochrome P450 3A4 (Homo sapiens) (UniProt P08684). The experiment can be described thus: qHTS Assay for Activators of Cytochrome P450 3A4 (AID 885). Note: nearly all actives have a fitted effect of over 65% in size. The essentials:
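Human CYP3A4 dealkylates Luciferin-PPXE to luciferin, which luciferase detection converts to light. Substrate was at its KM (25uM), buffer 200mM KPO4, reaction 60 min at RT.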

Experiment [6] addresses Dual specificity protein kinase CLK4 (Homo sapiens) (UniProt Q9HAZ1). Briefly: qHTS Assay for Inhibitors of CDC-like Kinase 4 (ADP-FP Assay) (AID 1795). For activity change, negative = inhibition: series mostly up to about 50 µM; % is set by controls: 0 for no effect and ±100 for the full control effect. Note: nearly all actives have a fitted effect of over 60% in size. Note: potency is the fitted concentration of half-maximal effect. The essentials: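 Recombinant human Clk4 (6.25 nM) phosphorylated RS repeat peptide (100 uM) with 1 uM ATP in Tris pH 7.5/MgCl2/EGTA/DTT/Triton buffer for one hour. ADP was quantified by Transcreener competitive fluorescence polarization against an ADP calibration curve.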

Experiment [7] deals with 3',5'-cyclic-AMP phosphodiesterase 4B (Homo sapiens) (UniProt Q07343). Briefly: qHTS Assay for Inhibitors of PDE-IV (AID 607; active = well fitted activation curve with a large enough effect in the main read-out, with a control signal flat, not every such curve was filed as active; note: % of control where 0% means no effect). The essentials: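 HEK293 ACTOne cells with CNG channel (1000/well), endogenous PDE4; membrane potential dye, compounds up to 22.9 uM final. Fluorescence Ex 535/Em 590; RO 20-1724 (100 uM final) as reference.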
Sequence of 3',5'-cyclic-AMP phosphodiesterase 4B (Homo sapiens) (Q07343 whole entry, looked up): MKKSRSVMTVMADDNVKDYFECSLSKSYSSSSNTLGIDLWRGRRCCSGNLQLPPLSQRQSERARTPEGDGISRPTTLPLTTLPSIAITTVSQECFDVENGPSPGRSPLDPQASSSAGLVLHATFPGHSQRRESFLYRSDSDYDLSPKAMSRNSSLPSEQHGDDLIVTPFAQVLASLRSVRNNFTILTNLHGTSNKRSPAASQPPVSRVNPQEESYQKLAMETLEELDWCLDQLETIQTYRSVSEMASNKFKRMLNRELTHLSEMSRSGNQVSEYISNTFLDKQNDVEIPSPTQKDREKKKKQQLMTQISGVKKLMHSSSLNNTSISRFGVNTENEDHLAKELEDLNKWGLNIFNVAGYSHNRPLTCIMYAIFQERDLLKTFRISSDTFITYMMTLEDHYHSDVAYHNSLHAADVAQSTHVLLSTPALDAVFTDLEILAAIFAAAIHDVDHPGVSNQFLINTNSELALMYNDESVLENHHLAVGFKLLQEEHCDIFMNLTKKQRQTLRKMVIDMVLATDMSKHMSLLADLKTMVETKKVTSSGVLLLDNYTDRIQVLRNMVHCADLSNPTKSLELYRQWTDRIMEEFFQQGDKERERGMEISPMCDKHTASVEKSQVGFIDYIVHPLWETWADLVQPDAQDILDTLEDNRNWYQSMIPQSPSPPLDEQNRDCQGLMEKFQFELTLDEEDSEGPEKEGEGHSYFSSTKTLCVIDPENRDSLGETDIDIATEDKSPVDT
For experiment [8], the target named is Cytochrome P450 1A2 (Homo sapiens) (UniProt P05177). The experiment can be described thus: p450-cyp1a2 (AID 410; calls by dose curve; note: potency is the fitted concentration of half-maximal effect). The essentials: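 Luminescent demethylation readout: Luciferin-ME (100uM, equal to Km) turned over by 20nM CYP1A2 for 60 min at room temperature after NADPH regeneration addition, following 10 min compound preincubation. Normalization used 57 uM furafylline as full inhibition.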
Sequence of Cytochrome P450 1A2 (Homo sapiens) (P05177 whole entry, looked up): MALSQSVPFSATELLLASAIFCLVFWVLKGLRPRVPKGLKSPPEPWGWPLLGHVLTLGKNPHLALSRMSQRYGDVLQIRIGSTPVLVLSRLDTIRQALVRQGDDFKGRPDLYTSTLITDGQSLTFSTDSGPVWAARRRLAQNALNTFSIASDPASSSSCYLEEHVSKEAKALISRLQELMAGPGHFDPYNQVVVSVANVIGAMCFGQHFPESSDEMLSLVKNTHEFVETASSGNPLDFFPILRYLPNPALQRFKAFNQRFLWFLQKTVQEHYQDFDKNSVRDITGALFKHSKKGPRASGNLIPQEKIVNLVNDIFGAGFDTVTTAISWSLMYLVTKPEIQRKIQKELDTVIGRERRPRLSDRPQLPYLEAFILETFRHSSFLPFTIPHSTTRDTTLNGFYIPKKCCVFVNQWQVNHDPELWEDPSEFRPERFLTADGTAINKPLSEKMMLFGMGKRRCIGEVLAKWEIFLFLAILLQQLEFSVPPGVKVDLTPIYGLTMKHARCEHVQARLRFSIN

The target of experiment [9] is Cytochrome P450 2D6 (Homo sapiens) (UniProt P10635). Briefly: qHTS Assay for Inhibitors and Substrates of Cytochrome P450 2D6 (AID 891). Note: potency is the fitted concentration of half-maximal effect; nearly all actives have a fitted effect of over 60% in size. The method, boiled down:
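Luminescent read-out of luciferin formed by 5 nM human CYP2D6 demethylating 30 uM Luciferin-ME EGE (Km level) over 60 min at room temperature after NADPH regeneration addition. Data normalized to full inhibition by 1.43 uM quinidine.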

The target of experiment [10] is Cytochrome P450 3A4 (Homo sapiens) (UniProt P08684). Briefly: qHTS Assay for Inhibitors and Substrates of Cytochrome P450 3A4 (AID 884). Note: potency is the fitted concentration of half-maximal effect; nearly all actives have a fitted effect of over 50% in size. The method, boiled down:
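Luminescent readout of luciferin produced by CYP3A4 (20 nM) dealkylation of Luciferin-PPXE, 25 uM (its KM). NADPH-driven reaction ran 60 min at RT after 10 min compound preincubation; data scaled to 57 uM ketoconazole as 100% inhibition.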

Experiment [11] concerns the target Cytochrome P450 2C9 (Homo sapiens) (UniProt P11712). The experiment can be described thus: qHTS Assay for Inhibitors and Substrates of Cytochrome P450 2C9 (AID 883). For activity change, negative = inhibition: % is set by controls: 0 for no effect and ±100 for the full control effect. Note: nearly all actives have a fitted effect of over 60% in size. Note: potency is the fitted concentration of half-maximal effect. The essentials:
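10nM CYP2C9 + 100uM Luciferin-H (=KM), 25mM KPO4; cpd 10 min 37C; NADPH regen, 60 min 37C; stop/detect with P450 Glo-Buffer 20 min; luminescence. Norm. to 57uM sulphaphenazole as full inhibition.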

Experiment [12] has as its target Cytochrome P450 2C19 (Homo sapiens) (UniProt P33261). The experiment can be described thus: qHTS Assay for Inhibitors and Substrates of Cytochrome P450 2C19 (AID 899). Note: potency is the fitted concentration of half-maximal effect; nearly all actives have a fitted effect of over 60% in size. The method, boiled down:
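Luminescent read-out of luciferin formed from Luciferin-H EGE (10uM, equal to KM). Enzyme 5nM in 50mM KPO4; compound added, 10 min at 37C, then NADPH regenerating system for 60 min at 37C. Full inhibition defined by 57uM ketoconazole.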

Unmarked numbers belong to inactive results. Results filed as inconclusive are left out. Activity calls are given as the source filed them. Unless noted, calls come from the whole dose curve; as a rule, active = well fitted curve in the direction sought with a large enough effect; inconclusive = small, poorly fitted or top-dose-only effect, or another doubt; inactive = no such curve, though single readings can be large; an effect the other way counts as inactive or inconclusive.

Sequence of Lysosomal acid glucosylceramidase (Homo sapiens) (P04062 whole entry, looked up): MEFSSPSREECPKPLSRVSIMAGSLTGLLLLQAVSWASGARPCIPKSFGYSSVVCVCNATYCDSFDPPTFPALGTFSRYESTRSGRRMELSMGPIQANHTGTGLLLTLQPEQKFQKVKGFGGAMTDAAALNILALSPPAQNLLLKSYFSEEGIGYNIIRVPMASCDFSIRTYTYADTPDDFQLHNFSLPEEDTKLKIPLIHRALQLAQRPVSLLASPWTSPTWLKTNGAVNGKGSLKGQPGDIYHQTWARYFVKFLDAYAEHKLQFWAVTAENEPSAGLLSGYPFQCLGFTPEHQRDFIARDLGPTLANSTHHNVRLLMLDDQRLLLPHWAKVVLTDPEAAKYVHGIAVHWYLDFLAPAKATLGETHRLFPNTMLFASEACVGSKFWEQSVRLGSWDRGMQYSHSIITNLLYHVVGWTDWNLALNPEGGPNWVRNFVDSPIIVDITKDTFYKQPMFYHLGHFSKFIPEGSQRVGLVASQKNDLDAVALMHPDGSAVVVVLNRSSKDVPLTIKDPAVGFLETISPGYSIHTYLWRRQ
Sequence of Dual specificity protein kinase CLK4 (Homo sapiens) (Q9HAZ1 whole entry, looked up): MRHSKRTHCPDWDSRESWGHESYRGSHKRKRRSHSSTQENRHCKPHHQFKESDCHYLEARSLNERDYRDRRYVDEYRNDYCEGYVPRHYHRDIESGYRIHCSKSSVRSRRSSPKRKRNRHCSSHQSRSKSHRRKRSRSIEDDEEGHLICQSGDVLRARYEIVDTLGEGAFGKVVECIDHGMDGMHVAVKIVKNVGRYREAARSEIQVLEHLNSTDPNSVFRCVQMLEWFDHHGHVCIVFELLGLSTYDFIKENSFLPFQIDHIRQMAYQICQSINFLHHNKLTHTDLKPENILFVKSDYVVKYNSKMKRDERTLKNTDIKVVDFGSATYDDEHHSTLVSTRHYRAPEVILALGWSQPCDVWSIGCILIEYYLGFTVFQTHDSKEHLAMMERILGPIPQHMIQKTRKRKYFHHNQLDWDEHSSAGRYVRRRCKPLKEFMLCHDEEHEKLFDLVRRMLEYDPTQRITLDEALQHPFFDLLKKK
Sequence of Cytochrome P450 2D6 (Homo sapiens) (P10635 whole entry, looked up): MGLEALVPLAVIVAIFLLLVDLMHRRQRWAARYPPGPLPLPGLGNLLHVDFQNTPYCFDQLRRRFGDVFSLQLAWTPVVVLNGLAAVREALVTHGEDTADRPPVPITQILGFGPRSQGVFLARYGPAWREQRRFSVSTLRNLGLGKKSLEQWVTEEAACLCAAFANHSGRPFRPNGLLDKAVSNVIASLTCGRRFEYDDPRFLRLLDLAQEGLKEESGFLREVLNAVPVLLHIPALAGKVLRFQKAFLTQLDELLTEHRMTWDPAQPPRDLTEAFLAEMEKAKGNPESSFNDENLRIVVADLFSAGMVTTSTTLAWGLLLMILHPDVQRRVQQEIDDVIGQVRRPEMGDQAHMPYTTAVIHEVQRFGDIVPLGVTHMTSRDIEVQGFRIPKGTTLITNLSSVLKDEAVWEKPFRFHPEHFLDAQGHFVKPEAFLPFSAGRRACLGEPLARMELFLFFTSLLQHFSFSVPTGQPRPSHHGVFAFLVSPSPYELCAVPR
Sequence of Cytochrome P450 3A4 (Homo sapiens) (P08684 whole entry, looked up): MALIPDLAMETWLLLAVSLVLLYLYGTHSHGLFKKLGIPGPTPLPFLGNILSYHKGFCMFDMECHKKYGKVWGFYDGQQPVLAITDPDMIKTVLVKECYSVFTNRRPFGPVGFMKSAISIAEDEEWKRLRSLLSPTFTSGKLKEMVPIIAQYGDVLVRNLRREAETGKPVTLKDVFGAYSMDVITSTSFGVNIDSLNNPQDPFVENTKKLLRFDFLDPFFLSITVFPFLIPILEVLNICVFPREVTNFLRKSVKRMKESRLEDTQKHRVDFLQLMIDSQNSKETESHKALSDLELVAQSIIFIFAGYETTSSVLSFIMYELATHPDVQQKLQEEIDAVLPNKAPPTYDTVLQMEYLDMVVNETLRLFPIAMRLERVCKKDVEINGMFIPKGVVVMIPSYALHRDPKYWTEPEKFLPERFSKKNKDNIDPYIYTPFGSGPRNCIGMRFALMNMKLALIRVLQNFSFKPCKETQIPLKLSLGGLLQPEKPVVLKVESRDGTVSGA
Sequence of Cytochrome P450 2C9 (Homo sapiens) (P11712 whole entry, looked up): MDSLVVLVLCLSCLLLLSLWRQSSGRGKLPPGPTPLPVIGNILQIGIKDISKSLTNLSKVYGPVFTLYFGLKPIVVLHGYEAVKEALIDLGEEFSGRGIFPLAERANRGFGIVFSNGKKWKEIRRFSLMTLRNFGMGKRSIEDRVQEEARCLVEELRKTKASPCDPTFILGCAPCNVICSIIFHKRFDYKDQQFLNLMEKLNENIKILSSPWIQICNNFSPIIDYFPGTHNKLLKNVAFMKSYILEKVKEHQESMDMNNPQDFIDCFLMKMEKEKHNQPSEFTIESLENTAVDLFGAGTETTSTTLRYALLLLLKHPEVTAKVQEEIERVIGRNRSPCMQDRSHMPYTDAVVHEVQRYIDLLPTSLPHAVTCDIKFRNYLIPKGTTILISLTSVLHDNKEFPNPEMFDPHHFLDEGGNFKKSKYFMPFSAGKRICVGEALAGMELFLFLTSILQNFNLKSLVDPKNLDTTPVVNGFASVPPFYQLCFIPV
Sequence of Cytochrome P450 2C19 (Homo sapiens) (P33261 whole entry, looked up): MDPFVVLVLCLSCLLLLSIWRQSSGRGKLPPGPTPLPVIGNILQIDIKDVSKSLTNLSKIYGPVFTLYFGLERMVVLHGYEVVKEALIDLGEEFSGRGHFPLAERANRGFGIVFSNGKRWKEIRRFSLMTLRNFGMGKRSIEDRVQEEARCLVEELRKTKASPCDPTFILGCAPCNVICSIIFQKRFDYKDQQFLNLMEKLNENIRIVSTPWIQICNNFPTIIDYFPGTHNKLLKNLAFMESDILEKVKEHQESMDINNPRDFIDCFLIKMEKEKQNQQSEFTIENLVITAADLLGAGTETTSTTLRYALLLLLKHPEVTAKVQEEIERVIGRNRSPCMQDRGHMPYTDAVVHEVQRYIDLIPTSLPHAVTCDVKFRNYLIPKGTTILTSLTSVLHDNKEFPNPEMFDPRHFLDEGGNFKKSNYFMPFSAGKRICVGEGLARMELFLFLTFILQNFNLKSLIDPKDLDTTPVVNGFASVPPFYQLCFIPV

As to `N#Cc1ccccc1-c1ccc2ncnc(NCc3cccnc3)c2c1`, the outcome in [1] was inactive. The Potency is 3.16 µM (active) in [2] and 5.01 µM (active) in experiment [3].

As for `Cc1cnc(CNc2ncnc3ccc(-c4ccccc4Cl)cc23)cn1`, the Potency was over 11.4 µM in experiment [4], 15.8 µM (active) in experiment [2] and 10 µM (active) in experiment [6]. In addition, the molecule was called inactive in [5].

On to `CN(C)c1ncnc2ccc(-c3cccc(NS(C)(=O)=O)c3)cc12`, for which the Potency was over 11.4 µM in experiment [4], 11.2 µM (active) in [2] and 12.6 µM (active) in experiment [3]. Besides, in experiment [1], the outcome was inactive. Besides, in [7], the Potency entry was “inactive”.

In the case of `COCCn1c(=O)c(-c2cccc(C#N)c2)nc2cnc(Oc3cccc(Cl)c3)nc21`, the Potency in [4] was over 11.4 µM. In [1], the molecule was classed as inactive. Besides, the Potency entry in experiment [7], in [2] and in experiment [3] was “inactive” each time.

Consider `CN(C)c1ccc(-c2nccc(NCc3cccs3)n2)cc1`, for which the Potency in experiment [8] is 0.398 µM (active); in experiment [9], 0.126 µM (active); in experiment [2] it was 8.91 µM (active); in [3] it was 5.62 µM (active). Besides, the molecule was classed as inactive in experiment [1] and in [5].

For the molecule `CCNc1ncc2nc(-c3ccccc3)c(=O)n(CCC#N)c2n1`, the figures for the Potency in experiment [8] and in experiment [9] were 3.16 µM (active) and 0.501 µM (active), respectively. Besides, the Potency entry in experiment [2] and in experiment [3] was “inactive” each time.

With `COc1ccccc1-c1nccc(NCc2cccs2)n1`, in [4], the Potency is over 2.29 µM. For the same molecule, the outcome in [1] was inactive. Further, the Potency result in [2] and in experiment [3] was “inactive” throughout.

On to `COc1ccccc1CNc1ncnc2ccc(-c3cccc(NS(C)(=O)=O)c3)cc12`, for which the Potency in experiment [4] is over 11.4 µM; in experiment [10], 3.16 µM (active); in experiment [2], 11.2 µM (active); in experiment [3] it was 14.1 µM (active). For the same molecule, the molecule was called inactive in experiment [1].

In the case of `COc1cccc(Nc2ncc3ncc(=O)n(CCC#N)c3n2)c1`, the figures for the Potency in experiment [8], in experiment [2] and in experiment [3] were 1 µM (active), 6.31 µM (active) and 3.55 µM (active), respectively. For the same molecule, the Potency entry in [7] is “inactive”. Besides, the molecule was classed as inactive in experiment [5].

Regarding `O=c1c(CCc2ccccc2)nc2cncnc2n1Cc1ccccc1`, the Potency in experiment [4] was over 11.4 µM. In addition, the outcome in [1] was inactive. Further, the Potency entry in experiment [2] and in experiment [6] was “inactive” throughout.

On to `O=c1c(-c2cccc(F)c2)nc2cncnc2n1Cc1ccc(F)cc1`, for which the result in experiment [1] was inactive. In addition, the Potency result in experiment [7], in [2] and in experiment [6] was “inactive” in each case.

For the molecule `CN(C)c1ccc(-c2cc(N(C)Cc3ccco3)ncn2)cc1`, the molecule was called inactive in [1] and in experiment [5]. Besides, the Potency entry in experiment [7] and in experiment [6] was “inactive” in each case. Further, the Potency was 7.94 µM (active) in experiment [9] and 31.6 µM (active) in [3].

Consider `COCCn1c(=O)c(-c2cccs2)nc2cnc(N3CCNCC3)nc21`, for which the Potency in experiment [4] is over 11.4 µM; in experiment [11], 2 µM (active). The Potency result in [7] and in [3] was “inactive” each time. For the same molecule, the molecule was called inactive in experiment [5].

In the case of `COc1ccc(CNc2cc(-c3cccc(NS(C)(=O)=O)c3)ncn2)c(OC)c1`, the molecule was called inactive in [1] and in experiment [5]. The Potency entry in experiment [7], in experiment [2] and in [6] was “inactive” each time. The activity change, negative = inhibition in experiment [11] was 30.9% [at 2.29 µM]. Besides, the Potency in [10] was 2.51 µM (active).

For the molecule `COCCn1c(=O)c(-c2cc(F)cc(F)c2)nc2cnc(N3CCN(C)CC3)nc21`, the Potency was over 11.4 µM in experiment [4] and 15.8 µM (active) in experiment [8]. In addition, the Potency result in experiment [7], in experiment [3] and in experiment [6] was “inactive” each time.

Turning to `COc1cccc(Nc2ncc3ncc(=O)n(Cc4ccc(F)cc4)c3n2)c1`, the values for the Potency in experiment [4] and in [2] were over 11.4 µM and 3.98 µM (active), respectively.

Regarding `Clc1ccccc1-c1ccc2ncnc(NCCN3CCOCC3)c2c1`, the figures for the Potency in experiment [8], in experiment [10] and in [2] were 5.01 µM (active), 5.01 µM (active) and 28.2 µM (active), respectively. Also, the outcome in experiment [1] and in experiment [5] was inactive.

Consider `c1cncc(CNc2nc(-c3cccnc3)nc3ccccc23)c1`, for which the molecule was classed as inactive in experiment [1]. In addition, the Potency in experiment [3] was 12.6 µM (active); in experiment [6] it was 11.2 µM (active).

In the case of `CCNc1ncc2ncc(=O)n(Cc3ccc(F)cc3)c2n1`, the Potency was over 11.4 µM in experiment [4], 1 µM (active) in experiment [8] and 7.94 µM (active) in [2]. The Potency result in [7] is “inactive”. For the same molecule, the outcome in experiment [5] was inactive.

Take `COc1ccccc1CNc1ccnc(-c2cccnc2)n1`: the Potency entry in [7] is “inactive”. Also, the Potency in experiment [2] was 28.2 µM (active).

For `c1ccc(CNc2nc(-c3cccnc3)nc3ccccc23)cc1`, the Potency in experiment [4] is over 11.4 µM; in experiment [9], 15.8 µM (active); in experiment [12] it was 15.8 µM (active); in experiment [3], 11.2 µM (active); in experiment [6] it was 5.01 µM (active). In addition, the outcome in [1] was inactive.

With `COc1cccc(-c2nc(NCc3cccnc3)c3ccccc3n2)c1`, the Potency in experiment [4] is over 11.4 µM; in experiment [8] it was 0.158 µM (active); in experiment [10], 2 µM (active); in [2], 25.1 µM (active). In addition, the call in experiment [1] and in experiment [5] was inactive.
